Measured values reported in PubChem BioAssay AID1508635 (National Center for Advancing Translational Sciences (NCATS), 2021).
Results filed as inconclusive are left out. Where a call stands in place of a potency, no number is given. Calls of active or inactive are those of the source. The call rests on the fitted dose curve; in most records, active means well fitted inhibition curve with a large enough effect; inconclusive means small, poorly fitted or top-dose-only effect; inactive means no such curve, though single readings can be large or run the other way. Square brackets hold non-standard residues; d marks the D form. Peptide text beside a SMILES is read from it. * marks the point of attachment. Cbz = O=C(OCc1ccccc1)*; Nva = CCC[CH](N)C(=O)O

system: zebrafish Abcb4 (ABCB1 homolog); experiment: qHTS for characterization and localization of zebrafish homologs of the human ABCB1 multidrug transporter: ABCB4 transfected cells; details: CellTiter-Glo viability luminescence, 72 h; series mostly up to 46.1 µM
Text: The zebrafish has emerged as a potential model to study the blood-brain barrier (BBB) given its similarities with mammalian systems. However, little information has been available with regard to homologous ATP-binding cassette transporters expressed at the zebrafish BBB. Two transporters that are highly expressed at the human BBB are P-glycoprotein (P-gp, encoded by the ABCB1 gene) and ABCG2 (encoded by the ABCG2 gene). In this study, we focus on characterization of P-gp homologs in the zebrafish, which has two genes that are homologous to human ABCB1 - abcb4 and abcb5. We generated stably-transfected cell lines to determine their substrate specificities. […] Zebrafish abcb4 also colocalized with claudin 5 expression in brain endothelial cells.
A high-throughput screen was performed as previously described on empty vector transfected cells, P-gp-overexpressing MDR-19 cells and cells transfected with full-length zebrafish abcb4 (ZF Abcb4) or abcb5 (ZF Abcb5). Briefly, cells were plated into 1536-well plates at a density of 500 cells/well in 5 uL media. P-gp substrate compounds (approximately 90) selected from our previous study were then added at varying concentrations using a 1536-head pin tool (Kalypsis, San Diego, CA) and plates were incubated at 37C in 5% CO2 for 72 h. CellTiter-Glo reagent (Promega) was dispensed into the wells, incubated for 5 min and luminescence was read on a ViewLux instrument (Perkin-Elmer).
Cytotoxic compounds were defined as those that yielded a curve class of -1.1, -1.2, -2.1, -2.2, -2.3, or -2.4, a maximum response of >50% and an AC50 of < 10 uM. All compounds from screening analysis were tested in Vector (empty vector control), MDR-19 (P-gp overexpressing), zebrafish abcb4 (ZF Abcb4) and abcb5 (ZF Abcb5) expression cell lines.
1. Tobie D Lee, Olivia W Lee, Kyle R Brimacombe, Lu Chen, Rajarshi Guha, Sabrina Lusvarghi, Bethilehem G Tebase, Carleen Klumpp-Thomas, Robert W Robey, Suresh V Ambudkar, Min Shen, Michael M Gottesman, Matthew D Hall. A High-Throughput Screen of a Library of Therapeutics Identifies Cytotoxic Substrates of P-glycoprotein. Mol Pharmacol. 2019, Nov;96(5):629-640.

Compound	Potency	activity change, negative = inhibition
C#Cc1cccc(Nc2ncnc3cc(OC)c(OCCCCCCC(=O)NO)cc23)c1	13.2 µM (active)	
CCCC(C=O)NC(=O)C(CC(C)C)NC(=O)C(CC(C)C)NC(=O)OCc1ccccc1 (stereo not drawn) (Cbz-Leu-Leu-[Nva]-aldehyde; configuration not given here)	3.72 µM (active)	
COc1cc2ncn(-c3cc(OCc4ccccc4C(F)(F)F)c(C(N)=O)s3)c2cc1OC	19.1 µM (active)	
COc1ccc(CC2C(=O)NC(C)C(=O)N(C)C3Cc4ccc(cc4)Oc4cc(ccc4OC4OC(CO)C(O)C(O)C4O)CC(C(=O)NC(C)C(=O)NC(C)C(=O)N2C)N(C)C3=O)cc1 (stereo not given)	inactive	
Cc1cc(N)c2ccccc2[n+]1CCCCCCCCCC[n+]1c(C)cc(N)c2ccccc21	inactive	
C=CCn1c(=O)c2cnc(Nc3ccc(N4CCN(C)CC4)cc3)nc2n1-c1cccc(C(C)(C)O)n1	4.18 µM (active)	
CC(=O)O[C@@H]1C[C@H](O)[C@@]23CO[C@@H](O)C1(C)[C@@H]2C[C@@H](O)[C@]1(C)[C@@H]3C(=O)[C@H](OC(C)=O)[C@@]2(C)[C@H](c3ccoc3)C[C@H]3O[C@]321	2.96 µM (active)	
Cc1[nH]c2ccccc2c1CCNCc1ccc(/C=C/C(=O)NO)cc1	2.96 µM (active)	
CCN(CCCO)CCCOc1ccc2c(Nc3cc(CC(=O)Nc4cccc(F)c4)[nH]n3)ncnc2c1	inactive	
CC1(C)CC(NC(=O)C(=O)Nc2ccc(Br)cc2)CC(C)(C)N1	inactive	
N=C(N)c1ccc(OCCCCCOc2ccc(C(=N)N)cc2)cc1	inactive	
CC[C@@]1([C@@H]2O[C@@H]([C@H]3O[C@@](O)(CO)[C@H](C)C[C@@H]3C)C[C@@H]2C)CC[C@H]([C@]2(C)CC[C@]3(C[C@H](O)[C@@H](C)[C@@H]([C@@H](C)[C@@H](OC)[C@H](C)C(=O)O)O3)O2)O1	1.05 µM (active)	
CC(C)CC(=O)Nc1n[nH]c2c1CN(C(=O)C1CCN(C)CC1)C2(C)C	inactive	
COc1cc(N2CCC(O)CC2)ccc1Nc1nc(Nc2ccccc2S(=O)(=O)C(C)C)c2[nH]cnc2n1	inactive	
O=C(NC1CC1)c1cccc(-c2ccc3c(NC(=O)C4CC4)n[nH]c3c2)c1	inactive	
CC(=O)C1(O)Cc2c(O)c3c(c(O)c2C(OC2CC(N)C(O)C(C)O2)C1)C(=O)c1c(O)cccc1C3=O (stereo not given)	0.526 µM (active)	
CC(NCc1ccc2c(c1)nc(NC(=O)c1ccc(-c3cn[nH]c3)s1)n2CC(C)(C)O)C(C)(C)C (stereo not given)	6.62 µM (active)	
CO[C@H]1/C=C/C=C/C=C/C[C@H](OC(=O)[C@@H](C)NC(=O)C2CCCCC2)[C@H](C)[C@@H](O)/C(C)=C/CCc2cc(O)cc(c2)NC(=O)C1	inactive	
CC[n+]1c(-c2ccccc2)c2cc(N)ccc2c2ccc(N)cc21	inactive	
CCc1c(O)cc(O)c(C(=O)c2ccc(OCCN3CCOCC3)c(OC)c2)c1CC(=O)N(CCOC)CCOC	inactive	

Compound	Potency	activity change, negative = inhibition
CC(C)(C)c1cnc(CSc2cnc(NC(=O)C3CCNCC3)s2)o1	38.2 µM (active)	
Cc1ccc(-c2ncn(-c3ccc(Nc4nccc(-c5cccc(N6CCOCC6)c5)n4)cc3)n2)cn1	4.18 µM (active)	
CCN1CCN(Cc2ccc(NC(=O)Nc3ccc(Oc4cc(NC)ncn4)cc3)cc2C(F)(F)F)CC1	inactive	
COc1cc2c(NC3CCN(C(C)C)CC3)nc(N3CCCN(C)CC3)nc2cc1OCCCN1CCCC1	inactive	
CC(C)C[C@H](NC(=O)[C@H](CCc1ccccc1)NC(=O)CN1CCOCC1)C(=O)N[C@@H](Cc1ccccc1)C(=O)N[C@@H](CC(C)C)C(=O)[C@@]1(C)CO1	2.35 µM (active)	
Cc1cc(Nc2cc(N3CCN(C)CC3)nc(Sc3ccc(NC(=O)C4CC4)cc3)n2)n[nH]1	inactive	
CCS(=O)(=O)c1cccc(-c2cc(C(=O)NC3CCN(C)CC3)c(C)c3[nH]c4ncc(C)cc4c23)c1	inactive	
COC[C@H](NC(=O)c1cnc(C)s1)C(=O)N[C@@H](COC)C(=O)N[C@@H](Cc1ccccc1)C(=O)[C@@]1(C)CO1	0.935 µM (active)	
C[C@@H]1O[C@@H](O[C@H]2[C@@H](OC(=O)[C@]34CCC(C)(C)CC3C3=CCC5[C@@]6(C)C[C@H](O)[C@H](O[C@@H]7O[C@H](CO)[C@@H](O)[C@H](O)[C@H]7O[C@@H]7OC[C@@H](O)[C@H](O)[C@H]7O)[C@@](C)(C(=O)O)C6CC[C@@]5(C)[C@]3(C)CC4)OC[C@H](O)[C@@H]2O)[C@H](O)[C@H](O)[C@H]1O[C@@H]1OC[C@@H](O)[C@H](O)[C@H]1O (stereo not given in full)		-5.3% [at 8.96 µM] (inactive)
CC(C)C[C@H](NC(=O)[C@@H](NC(=O)c1cccc(-c2ccccc2)n1)[C@@H](C)O)B(O)O	0.662 µM (active)	
CN(C)C1CCN(C(=O)c2ccc(NC(=O)Nc3nc(N4CCOCC4)nc(N4CCOCC4)n3)cc2)CC1	inactive	
Cc1ccc(C(=O)N(CCCN)[C@@H](c2oc3cc(Cl)ccc3c(=O)c2Cc2ccccc2)C(C)C)cc1	20.9 µM (active)	
CCN(CC)Cc1ccc(C(=O)N(CCc2ccccc2OC)[C@@H]2CCNC2)cc1	inactive	
CCc1cccc(CC)c1NC(=O)N1Cc2[nH]nc(NC(=O)c3ccc(N4CCN(C)CC4)cc3)c2C1	inactive	
CC(C)C[C@@H](C=O)NC(=O)[C@H](CC(C)C)NC(=O)[C@H](CC(C)C)NC(=O)OCc1ccccc1 (Cbz-Leu-Leu-Leu-aldehyde)	2.96 µM (active)	
CCC(C)C(=O)OC1CC(O)C23C4OCC5(C(O)CC2C1(C)C(O)O4)C3C(=O)C(O)C1(C)C(O)(c2ccoc2)CC2OC251 (stereo not given)	inactive	
C[C@@]12O[C@@H](C[C@]1(O)CO)n1c3ccccc3c3c4c(c5c6ccccc6n2c5c31)CNC4=O	5.26 µM (active)	
Cc1nc(Nc2n[nH]c3c2CN(C(=O)N[C@H](CN(C)C)c2ccccc2)C3(C)C)c2sccc2n1	inactive	
C[C@@H]1O[C@@H](O[C@H]2[C@H](O)[C@@H](O)[C@H](O[C@H]3[C@H](O[C@H]4CC[C@@]5(C)C(=CC[C@@H]6C5CC[C@]5(C)[C@@H]7[C@H](C[C@@H]65)O[C@]5(CC[C@@](C)(CO[C@@H]6O[C@H](CO)[C@@H](O)[C@H](O)[C@H]6O)O5)[C@H]7C)C4)O[C@H](CO)[C@@H](O)[C@@H]3O)O[C@@H]2CO)[C@H](O)[C@H](O)[C@H]1O (stereo not given in full)	inactive	
O=C(NC1CCNCC1)c1[nH]ncc1NC(=O)c1c(Cl)cccc1Cl	inactive	
